Drawing on PubChem BioAssay AID1628 (Sanford-Burnham Center for Chemical Genomics, 2009), this text covers z-score for 96 compounds.

Each structure is given as a SMILES string. Screen size: about 190,000 compounds; about 930 (0.49%) were called active. The list shows a part of the results. Potency and affinity values are given separately. A number with no mark means an inactive call.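 How the source made its calls: active means z-score of insulin promoter reporter brightness in nuclei below -3 at 5 µM, with at least 500 cells counted; inconclusive means wells with under 500 cells, flagged as toxic or sparse; inactive means the rest.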

This assay in a line: decrease of insulin promoter-GFP reporter – imaging, high-content screening, mouse beta cells (AID 1628). Particulars: MIN6 insulin promoter GFP reporter, at 5 µM, active compounds read low.
On to `O=C1S/C(=C/c2ccc(N3CCOCC3)o2)C(=O)N1Cc1c(F)cccc1Cl`, for which the z-score is 3.83. Next, `N#C/C(=C/c1ccc(N2CCCCCC2)o1)c1ccc(Cl)cc1`: 16.2. In the case of `CCCCN(C)C(=S)Nc1ccsc1C(=O)OC` it was 2.3; in that of `CCC(c1nnnn1CCc1ccccc1)N(Cc1ccco1)Cc1cc2cccc(C)c2[nH]c1=O` (stereo unspecified), -3.08 (active).

Regarding `c1ccc(-n2ncc3c(N4CCN(c5ccccn5)CC4)nc(N4CCCCCC4)nc32)cc1`, the z-score is 4.11.

As to `Cc1ccccc1CN(c1ccc(C(=O)NCC2CCCO2)cc1)S(C)(=O)=O` (stereo unspecified), the z-score was -4.88 (active).

Take `CCN(CC)c1ccc(/C=C2\SC(=O)N(C(C)C)C2=O)o1`: the z-score is 17.4. Next, `Cc1ccc(Nc2nc(Cl)c(C=O)s2)cc1Cl`: 6.83; `CCOc1ccc(C(=O)O)cn1`: 0.1. Next, `Cc1ccc(S(=O)(=O)N2CCCC2C(=O)N(C)Cc2cccs2)cc1` (stereo unspecified): 4.2; `CC1=C(C(=O)OCc2ccccc2)C(c2ccccc2)NC(=O)N1CCCCCC(=O)O` (stereo unspecified): -5.52 (active). `O=C1CC(=O)C(n2cncn2)C(c2ccc(Cl)cc2)C1` (stereo unspecified): the z-score was -5.08 (active).

As for `COc1cc(-c2cc(=O)c3ccccc3o2)ccc1O`, the z-score is -1.08. On to `O=c1oc2ccccc2c(NCc2cccc(F)c2)c1[N+](=O)[O-]`, for which the z-score is 1.25. In the case of `CCOC(=O)C(C)c1nn(C)c(=O)c2ccccc12` (stereo unspecified) it was -3.52 (active); in that of `CC1CC(C)(C)Nc2ccc(N=O)cc21` (stereo unspecified), 4.12; in that of `Cc1cc(C)cc(NC(=O)/C=C/c2ccc([N+](=O)[O-])s2)c1`, 5.99. Take `Cc1ccc2nc(C(Cl)(Cl)Cl)nc(N/N=C/c3ccncc3)c2c1`: the z-score is 2.39.

`CCOC(=O)/C(C#N)=C/C=C1\C=Cc2ccccc2N1CC`: the z-score is 4.84.

In the case of `Cn1c(/C(C#N)=C/c2ccc(-c3ccc(S(N)(=O)=O)cc3)o2)nc2ccccc21`, the z-score is 4.53. In the case of `COc1cccc(/C=N/NC(=O)c2oc3nc(-c4ccccc4)cc(-c4ccco4)c3c2N)c1` it was 3.3. Take `Cc1ccc(-n2c(O)c(/C=N/NC(=O)C3COc4ccccc4O3)c3ccccc3c2=O)cc1` (stereo unspecified): the z-score was 3.14. `CC(C)c1cccc(O)c(=O)c1`: the z-score is -0.46. In the case of `CC(C)CCn1nc(C(=O)Nc2nc3c(s2)CCCC3)c2ccccc2c1=O` it was -3.57 (active); in that of `N#Cc1cccc(NC(=O)COC(=O)CCc2nc3ccccc3c(=O)[nH]2)c1`, 1.59; in that of `CCn1c(SCC(=O)N2CCCC2)nnc1-c1ccc(N)cc1`, 1.98.

`COc1ccc(OCCn2cc(/C(N)=N/O)c3ccccc32)cc1`: the z-score was 3.09. Turning to `CCOC(=O)c1sc(-c2ccccc2)cc1NC(=O)CSc1nnnn1C`, the z-score is -3.34 (active). In the case of `CCOC(=O)c1[nH]c2ccc(OC)cc2c1NS(=O)(=O)c1ccc(Cl)s1` it was -4.98 (active); in that of `Cc1onc(-c2c(Cl)cccc2Cl)c1C(=O)NCc1ccco1`, -0.41; in that of `COc1ccc(C2=NC(=O)/C(=C\c3cc(OC)c(OC)c(OC)c3)O2)cc1`, 3.04. Next, `O=C(c1ccc2c(c1)OCO2)N1CCc2ccccc2C1`: -0.76. Regarding `Cc1ccc(-n2cc(-c3ccc([N+](=O)[O-])cc3)[nH]c2=S)c(C)c1`, the z-score is -6.17 (active). Turning to `Cn1c(=O)c(Nc2ccc(Cl)cc2)c2c3c(cccc31)C(=O)c1ccccc1-2`, the z-score was 15.1. Next, `COc1cc2c(cc1OC)-c1nncn1C(C)(C)C2`: 3.76. Next, `CCCOc1cc(N(CC)CC)ccc1/C=C(/C#N)c1nc2ccc(C)cc2[nH]1`: 15.5; `CCOC(=O)c1c(C)nc2c(c1C)c(=O)oc1ccccc12`: 0.62; `Cc1cnc(NC(=O)CN2CCN(c3ccccn3)CC2)s1`: 3.14. With `CCCCNC(=O)C1CC(=O)N(C2CCCCC2)C1` (stereo unspecified), the z-score was 3.02. Turning to `COc1cccc(/C=N/NC(=O)c2c(C)nc3ccc(Br)cn23)c1O`, the z-score is -4.47 (active).

As to `CCN1CCN(c2ncc3c(n2)CC(c2cc(OC)c(OC)c(OC)c2)CC3=O)CC1` (stereo unspecified), the z-score was -3.96 (active).

For the compound `Cc1cc(N/N=C/c2ccc([N+](=O)[O-])o2)nc2ccccc12`, the z-score is 8.56. For the compound `O=C(O)c1ccn(COc2ccc(Br)cc2)n1`, the z-score is 4.62. Regarding `Nc1c(C(=O)C2CC2)sc2nc(-c3cccs3)cc(C(F)(F)F)c12`, the z-score is 15.5. In the case of `Nc1c(C(=O)C2CC2)sc2nc(-c3ccccc3)cc(C(F)(F)F)c12` it was 11.2; in that of `COCCNC(=O)/C(=C/c1ccccc1Cl)c1ccccc1`, -5.46 (active); in that of `Cc1oc(C)c2c(=O)ccc3c(c12)OC(N)=C(C#N)C3c1ccc(F)cc1` (stereo unspecified), 3.56. Next, `CCO[C@@H]1OC(C(=O)Nc2ccccc2)=C[C@H](c2ccc(C(F)(F)F)cc2)[C@H]1CCCO`: -3.04 (active); `COC(=O)c1cc(-c2c(C)oc3cc(O)ccc3c2=O)c(C)o1`: 0.55; `Cc1cc(C)cc(-n2c(=O)c3sccc3n(CC(=O)NCc3ccco3)c2=O)c1`: 4.64. Next, `Cc1ccc(/C=N/NC(=O)NC2CCCCC2)o1`: -4.13 (active); `CC(C)SC1=NC(C)(C)C=C(/C=C/c2ccc(Cl)cc2Cl)N1`: 3.58; `CCOCCCNc1nc2c(C)cccn2c(=O)c1/C=C1\SC(=S)N(C(C)CC)C1=O` (stereo unspecified): 17.6.

With `COc1ccccc1NC(=O)C1=C(C)NC(SCC(=O)c2ccc(C)cc2)=C(C#N)C1c1ccco1` (stereo unspecified), the z-score is 3.29.

Turning to `CCC(CC)COC(=O)C(C#N)c1nc2ccccc2nc1N1CCN(CC)CC1` (stereo unspecified), the z-score was -3.84 (active). Next, `Cc1nnc(SCC2=C(C(=O)O)N3C(=O)C(NC(=O)Cn4nc(C)c(Cl)c4C)C3SC2)s1` (stereo unspecified): 1.08. Take `O=C1C=C(c2ccccc2)C[C@H](c2cccs2)[C@H]1n1nnc([N+](=O)[O-])n1`: the z-score is -3.36 (active). Next, `COc1cc(N2CCCC2)c(OC)cc1/C=C1/NC(=S)NC1=O`: 17.8; `C/C(=N\NC(=O)C1CCCN(S(=O)(=O)c2ccccc2)C1)c1ccccn1` (stereo unspecified): -3.38 (active). Next, `Cc1cccc(N2CCN(C(c3ccccc3)c3nnnn3CC3CCCO3)CC2)c1C` (stereo unspecified): -3.05 (active); `CCOC(=O)c1nnn(-c2nonc2N)c1CN1CCCCCC1`: 0.52. In the case of `CC1=NNC(=O)C1CCC(=O)N/N=C/c1ccc(C)cc1` (stereo unspecified) it was 3.3; in that of `COc1ccc(Cl)cc1NC(=O)CN1CCC(n2nnc3cc(C)ccc32)CC1`, -4.05 (active). Regarding `CN(CCC#N)C(=O)COC(=O)c1ccc(Cl)c(S(N)(=O)=O)c1`, the z-score is -5.92 (active). In the case of `O=C(OCC(=O)c1ccc[nH]1)c1ccccc1` it was 2.07; in that of `COC(=O)c1ccccc1NC(=O)Cn1cnc2cc(C)c(C)cc21`, -3.24 (active); in that of `Cc1cn(S(=O)(=O)c2ccc(Br)c3ccccc23)cn1`, -4.36 (active).

`COC(=O)c1[nH]c2ccc(C)cc2c1NC(=O)CCN1CCN(Cc2ccc3c(c2)OCO3)CC1`: the z-score is -3.87 (active). `NC(=S)n1[nH]c(-c2ccc([N+](=O)[O-])cc2)c(N=Nc2ccc(Cl)cc2)c1=O`: the z-score was -5.03 (active). In the case of `COCCN(C(=S)Nc1ccc(C)cc1C)C(C)c1cccs1` (stereo unspecified) it was 1.14; in that of `COc1ccccc1OCC(O)Cn1c(=N)n(CCN2CCCCC2)c2ccccc21` (stereo unspecified), -5.05 (active); in that of `COc1ccc(S(=O)(=O)N(CCCN2CCCC2=O)Cc2cc3c(C)ccc(C)c3[nH]c2=O)cc1`, -4.34 (active). Next, `COc1ccc(/C=C2\CC/C(=C\c3ccc(OC)cc3OC)C2=O)c(OC)c1`: 5.49. Next, `COc1cc2c(cc1NC(=O)CN1CCN(S(=O)(=O)c3ccccc3F)CC1)oc1ccccc12`: 3.63; `O=S(=O)(c1ccc2oc3ccc(S(=O)(=O)N4CCCCC4)cc3c2c1)N1CCCCC1`: -3.18 (active); `CCOC(=O)C1CCN(S(=O)(=O)c2ccc3c(c2)CCCN3C(C)=O)CC1`: -4.86 (active). As for `O=C(CN1CCN(Cc2ccc3c(c2)OCO3)CC1)N1CCc2[nH]c3ccccc3c2C1`, the z-score is -4.04 (active). `CCOC(=O)CC1C(=O)NCCN1S(=O)(=O)c1ccc(Cl)cc1Cl` (stereo unspecified): the z-score was 3.29. On to `O=C(COc1ccc2ccccc2c1Br)Nc1ncn[nH]1`, for which the z-score was 1.51. In the case of `Cc1c(C(c2ccc([N+](=O)[O-])cc2)c2c(C)n(C)n(-c3ccccc3)c2=O)c(=O)n(-c2ccccc2)n1C` it was 4.14.

As for `CCOC(=O)CNC(=O)c1cn(C)c(=O)c2cc(OC)c(OC)cc12`, the z-score was 3.18.

As for `CCN(CC)c1ccc(/C=N/Nc2nc(C)cc(C)n2)cc1`, the z-score was -3.23 (active). Take `O=c1[nH]c(/C=C/c2ccccc2OC(F)F)nc2c1cnn2-c1ccccc1`: the z-score was 3.2. As for `O=c1c2cccc3c(N4CCOCC4)ccc(c32)c2nc3ccccc3n12`, the z-score is 9.75. Take `CCOC(=O)c1sc2cc([N+](=O)[O-])cc(SCC(C)C)c2c1N`: the z-score is 13.9.

On to `CCOC(=O)Cn1c(=N)n(CCOc2cccc(C)c2)c2ccccc21`, for which the z-score is -4.7 (active).

`COc1ccc(-c2nnc3sc(C(C)N4C(=O)c5ccccc5C4=O)nn23)cc1` (stereo unspecified): the z-score is 1.87.

On to `CC1(C)Cc2c(ccc3ccccc23)C(c2cc3ccccc3oc2=O)=N1`, for which the z-score was 4.19. Regarding `CCOc1cc(/C=N/NC(N)=O)cc(Br)c1OCc1ccccc1F`, the z-score was -5.46 (active).

Take `CN(C)c1ccc(/C=C2\C(=N)N3C(=NC2=O)Sc2cc(S(C)(=O)=O)ccc23)cc1`: the z-score is 3.93. `COc1cc(C(C(=O)NC(C)(C)C)N(Cc2ccccc2)C(=O)c2cnccn2)cc(OC)c1OC` (stereo unspecified): the z-score was -0.06.

`CC(=O)Nc1sc(/C(C#N)=C\c2cccc(Cl)c2)nc1-c1ccc(C)cc1`: the z-score was 15.6.

On to `Cc1ccc(Nc2cc(C)nn2-c2nc(C)cc(=O)[nH]2)cc1`, for which the z-score was -3.51 (active). Next, `CN(c1ccccc1)c1ccc(/C=c2\s/c(=C(/C#N)C(=O)C(C)(C)C)n(Cc3ccco3)c2=O)cc1`: 12.8.

On to `O=C(O)c1cc([N+](=O)[O-])c(NCCC2=CCCCC2)c([N+](=O)[O-])c1`, for which the z-score is 0.74.

As for `O=[N+]([O-])c1ccc(-c2ccc(/C=N/Nc3nc(NCc4ccccc4)nc(N4CCOCC4)n3)o2)cc1`, the z-score was 9.01.
